VDR inhibitor: inhibitors of human vitamin D receptor. VDR-SRC2-3 peptide fluorescence polarization, 2 h. Potency, µM, without a hit: max response, negative = inhibition, usual class: inhibitors. hit rate 0.93% among 400,000; further: potency means the concentration at half of the fitted maximal effect
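Fluorescence polarization assay measuring small-molecule disruption of VDR binding to the coregulator peptide SRC2-3. Compounds were pin-transferred (23 nl) into the reagent mix and incubated 2 h at room temperature before reading.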
USP1 inh: inhibitors of human USP1/UAF1 deubiquitinase | Potency, µM (doses to about 57.1 µM), without a hit: top-dose activity change, negative = inhibition, actives largely listed as inhibitors | recombinant USP1/UAF1, Ub-Rhodamine cleavage fluorescence | hit rate 0.23% among 390,000 | O94782; further: potency means the concentration at half of the fitted maximal effect; nearly all actives have a fitted effect of over 60% in size
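Step one: compound is pinned into 1nM USP1/UAF1 in HEPES pH 7.8 buffer with TCEP. Step two: 15 min room-temperature incubation. Step three: Ub-Rho (150nM final) starts cleavage, tracked by fluorescence over six one-minute reads.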
Coupling enz: coupling enzyme interference in Giardia aldolase counter-screen; coupling enzyme system counterscreen, AmpLite Red fluorescence; activity change, negative = inhibition, % at 58.2 µM, hits read low; hit rate 0.67% among 290,000; in the data active means activity change below about -30%
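Final compound at 57.5 uM, incubated 10 min at RT with coupling enzyme reagent (glyceraldehyde-3-phosphate), then 20 min with substrate and AmpLite Red detection. Fluorescence read at 525/598 nm; tests interference with the coupling assay, not aldolase inhibition.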
GALK inhibitor: inhibitors of human galactokinase | P51570 | hit rate 0.007% among 270,000 | Potency, µM (doses to about 57.5 µM), inactives show at the top dose activity change, negative = inhibition, most hits filed as inhibitors | Purified GALK, Kinase-Glo residual ATP luminescence; further: potency means the concentration at half of the fitted maximal effect
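Human GALK (5 nM) with 35 uM ATP and 100 uM galactose in 20 mM HEPES pH 8.0, 5 mM MgCl2, 60 mM NaCl, 1 mM DTT, 0.01% BSA. After 1 h at room temperature, leftover ATP was read by Kinase-Glo Plus luminescence.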
USP2a block: blocks human ubiquitin-specific protease USP2a. O75604. Potency, µM (titrated, usually from 38.3 µM), without a hit: at the highest dose activity change, negative = inhibition, actives largely listed as inhibitors. USP2 core, Ub-CHOP2 coupled fluorogenic reporter, 485/531. hit rate 0.01% among 330,000;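 further: potency means the concentration at half of the fitted maximal effect; plate controls were DMSO wells for no effect and full inhibition by NEM control for full effect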
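USP2 core (10nM final) preincubated 30min RT with compound in 20mM Tris-HCl pH 8.0, 2mM CaCl2, 2mM beta-mercaptoethanol, 0.05% CHAPS; 25nM Ub-CHOP2 plus 25nM reporter substrate added, fluorescence (Ex485/Em531) read after 60min.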
PLK1 PBD block: blocks phosphopeptide binding to human PLK1 polo-box domain; Plk1 PBD binding of FITC phosphopeptide, fluorescence polarization; Potency, µM, for inactives: max response, negative = inhibition, usual class: inhibitors; hit rate 2.8% among 360,000; further: potency means the concentration at half of the fitted maximal effect; series mostly up to about 57 µM; nearly all actives have a fitted effect of over 65% in size
Target sequence (P53350 whole entry, looked up, the tested form may be a part): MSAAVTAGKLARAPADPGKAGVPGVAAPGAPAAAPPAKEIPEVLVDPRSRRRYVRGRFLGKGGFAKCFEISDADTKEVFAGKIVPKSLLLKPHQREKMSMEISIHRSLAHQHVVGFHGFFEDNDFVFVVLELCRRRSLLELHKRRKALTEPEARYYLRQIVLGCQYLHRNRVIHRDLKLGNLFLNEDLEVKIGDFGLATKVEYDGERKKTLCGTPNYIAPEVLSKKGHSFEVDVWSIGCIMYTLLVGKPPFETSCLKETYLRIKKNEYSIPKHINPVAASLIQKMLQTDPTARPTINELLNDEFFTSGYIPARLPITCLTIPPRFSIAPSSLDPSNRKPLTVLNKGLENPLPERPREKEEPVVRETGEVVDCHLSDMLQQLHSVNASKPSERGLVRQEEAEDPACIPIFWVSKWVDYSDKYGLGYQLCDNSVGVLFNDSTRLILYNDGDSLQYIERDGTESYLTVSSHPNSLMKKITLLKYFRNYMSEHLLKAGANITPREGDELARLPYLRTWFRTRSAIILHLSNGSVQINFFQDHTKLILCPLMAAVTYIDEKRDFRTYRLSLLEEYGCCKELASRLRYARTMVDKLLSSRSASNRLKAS
The depositor's hits bear a star; ? = inconclusive; / = not tested or not shown; ! = not confirmed by another sample. Compounds with a hit are over-represented: about 3.2% of the library has one in this group of screens. Unless noted, the call rests on the fitted dose curve; in most records, active means well fitted curve in the direction sought with a large enough effect; inconclusive means small, poorly fitted or top-dose-only effect, or another doubt; inactive means no such curve, though single readings can be large; an effect the other way counts as inactive or inconclusive. Unless noted, on the % scale 0 is the no-effect control and ±100 the full control effect.

SMILES	VDR inhibitor	USP1 inh	Coupling enz	GALK inhibitor	USP2a block	PLK1 PBD block
Cc1ccccc1N1C(=O)c2ccccc2C1Nc1cccnc1 (stereo unspecified)	-17.4%	-8.2%	1.4	-0.1%	-1.3%	-8.9%
Cc1cccc(Nc2n[nH]c(=S)s2)c1C	-78.1%	0.1%	4.4	-1.3%	3.6%	29.9µM*
CCCS(=O)(=O)Nc1c(OC)ccc2c1c(C(=O)OCC)c(C)n2C	-10.7%	-4.7%	-2.1	-1.1%	2.6%	-10.3%
COc1ccc(-n2ccc3ccccc32)cc1	-2.6%	-15.7%	-0.2	1.5%	2.9%	-25.8%
C[C@H](NC(=O)C1CC(=O)N(c2ccc3c(c2)OCO3)C1)C(=O)NC1CCCC1 (stereo partly specified)	?	-20.3%	-2.2	-0.4%	1.0%	26.7µM*
Cc1ccc(S(=O)(=O)c2cc3c(=O)n4ccccc4nc3n(CC3CCCO3)c2=N)cc1C (stereo unspecified)	2.1%	-16.2%	1.4	0.6%	12.9%	-9.5%
COc1ccc(Cc2nc3ccc(C(=O)N(C)Cc4nccs4)cc3o2)cc1OC	-16.0%	-10.9%	/	0.4%	1.7%	29.9µM*
COc1ccc(C(=O)Nc2ccccc2C(=O)N2CCOCC2)cc1Br	-8.4%	-9.1%	/	3.8%	2.5%	26.7µM*
CCOc1cccc(OCCOCCn2cnc3ccccc3c2=O)c1	-3.6%	1.3%	-0.3	0.1%	3.4%	-4.2%
COC(=O)C1=C(O)/C(=C\c2cc(C)n(-c3ccccc3C)c2C)N=C1C	21.3%	-9.4%	-41.8*	2.0%	2.5%	-8.3%
CC(C)c1ccc(S(=O)(=O)/N=C2/C=C(Sc3ncn[nH]3)C(=O)c3ccccc32)cc1	10µM*	1.78µM*	-91.8*	-9.0%	-2.8%	1.5µM*
CCOC(=O)c1cc(-c2cc3ccccc3o2)n[nH]1	?	-3.4%	-0.7	-2.9%	-1.3%	-8.5%
CC(C)CC(=O)N1CCN(c2ccc([N+](=O)[O-])c(NCc3ccccc3)c2)CC1	-20.7%	-20.6%	/	/	/	21.2µM*
O=C1NC(=O)C(c2ccccc2[N+](=O)[O-])=C1Nc1ccc(O)c(Cl)c1	44.7µM*!	-16.6%	-6.4	/	-3.1%	-15.3%
O=C(CCc1nnc2ccc(N3CCC4(CC3)OCCO4)nn12)Nc1ccc(F)cc1	?	-3.8%	1.3	-2.9%	2.3%	13.4µM*
CCC(C)[C@H](NC(=O)NCCC1=CCCCC1)C(=O)O (stereo partly specified)	?	-9.7%	-0.9	-2.2%	-1.8%	23.8µM*
CCOC(=O)c1cnc(-c2ccccc2)nc1N1CCOCC1	-4.1%	-5.8%	1.3	8.2%	-0.1%	1.9%
COc1ccc(Cn2c(C)nc3c(c2=O)c2nc4ccccc4nc2n3Cc2ccco2)cc1	?	?	/	/	/	7.52µM*
CC(C1SC(=S)NC1=O)C1SC(=S)NC1=O (stereo unspecified)	/	-23.1%	/	/	/	2.12µM*
COc1cccc(C(=O)NC2CC3CCCC(C2)N3CC(=O)Nc2ccc(N(C)C)cc2)c1 (stereo unspecified)	-3.4%	-20.2%	1.4	-1.6%	-0.7%	-5.9%
O=C1NC(=S)SC1=Cc1cc(Br)ccc1O	?	-18.1%	/	/	/	26.7µM*
COc1ccc(C)cc1NC(=O)c1nn(-c2ccccc2)cc1OC	-20.8%	?	-3.5	-1.7%	-7.5%	?
CSc1ccc(C(=S)N2CCN(CCO)CC2)cc1	-16.6%	2.1%	1.0	0.2%	0.7%	26.7µM*
N#Cc1c(NC(=O)CCn2cnc3ccccc3c2=O)oc(-c2ccccc2)c1-c1ccccc1	-20.4%	-1.2%	2.5	-5.0%	-0.2%	-2.5%
O=C1c2c(O)cccc2C(C2OC(CO)[C@@H](O)[C@H](O)[C@H]2O)c2cc(CO)cc(O)c21 (stereo partly specified)	7.2%	-17.9%	/	/	-1.0%	?
SMILES	VDR inhibitor	USP1 inh	Coupling enz	GALK inhibitor	USP2a block	PLK1 PBD block
COc1cccc(-c2nc(-c3ccc4c(c3)NC(=O)CO4)cs2)c1	-8.5%	-9.0%	-2.5	-0.1%	-3.9%	13.4µM*
COc1cccc(-c2nc(CS(=O)(=O)CC(=O)NCc3ccccc3OC)c(C)o2)c1	-14.6%	-15.6%	-0.6	-1.6%	0.9%	-15.4%
c1ccc(-c2nn3c(Cn4nnc5ccccc54)nnc3s2)nc1	-14.9%	-7.5%	-0.1	-2.5%	1.8%	26.7µM*
Cc1nn(CC(=O)N2CCOCC2)c(C)c1[N+](=O)[O-]	-4.1%	-12.8%	4.6	-2.7%	0.5%	-6.2%
O=C(NCCc1ccccn1)C(F)(F)C(F)(F)C(F)(F)C(F)(F)C(F)(F)C(F)F	?	-26.0%	0.7	/	4.7%	26.7µM*
CC(Cl)C(=O)c1ccc2c(c1)CCN2C(=O)C1CC1 (stereo unspecified)	28.7%	4.6%	0.2	4.5%	6.1%	18.9µM*
NC(=O)NC(=O)COC(=O)c1sc2ccccc2c1Cl	?	-17.4%	-1.4	-4.2%	2.0%	13.4µM*
Fc1cccc(Nc2ncnc3sccc23)c1	-7.7%	-24.1%	-5.4	1.9%	2.6%	-4.1%
Cc1ccc(OCC(=O)Nc2ccc(C)c(S(=O)(=O)N3CCCCC3)c2)c([N+](=O)[O-])n1	-3.9%	-16.9%	2.9	-0.2%	-5.7%	-2.6%
CC(/C=C1\SC(=S)N(CCC(=O)Nc2cccc(C(=O)O)c2)C1=O)=C\c1ccccc1	?	-20.8%	1.1	-12.0%	1.3%	23.8µM*
Cc1ccc(N=Nc2c(C)[nH]n(-c3ccccc3)c2=O)cc1Br	-6.7%	0.9%	-2.8	-3.8%	-0.5%	-2.7%
CCOC(=O)NC(=O)COC(=O)c1ccc(Sc2ncn[nH]2)c([N+](=O)[O-])c1	-9.8%	-13.7%	13.3	-2.5%	1.2%	-7.6%
c1ccc2c(c1)CCN(c1nc3cc4c(cc3s1)OCCO4)C2	-3.0%	-24.8%	-38.3*	1.8%	-10.9%	-8.8%
O=C(O)c1ccc(CSc2nc3ccccc3c(=O)n2-c2ccccc2)cc1	-21.9%	-22.5%	19.8	-5.8%	-0.8%	-2.5%
Nc1cccc2c1C(=O)N(C(=O)c1cccc(S(=O)(=O)N3CCCC3)c1)C2=O	-19.0%	-13.5%	6.4	0.4%	4.4%	4.23µM*
O=C1CCCC(O)=C1Sc1ccccc1C(=O)O	-15.7%	-9.9%	6.2	0.4%	-0.8%	21.2µM*
Cn1c(SCC(=O)NCc2cccs2)nnc1-c1ccc(O)cc1	?	-12.8%	0.3	0.3%	2.1%	23.8µM*
COc1ccccc1N1CCN(C(=O)c2ccc3nc(-c4ccco4)c(-c4ccco4)nc3c2)CC1	2.3%	-24.2%	0.5	-1.4%	-2.5%	-3.2%
CC1(C)CC(=O)C(C(C#Cc2ccccc2)C2=C(O)CC(C)(C)CC2=O)=C(O)C1	22.4µM*	-2.3%	/	-3.5%	-0.7%	4.23µM*
N#Cc1cc(Oc2cccc3cccnc23)c(-n2nnc3ccccc32)cc1C#N	?	?	-20.9	3.0%	-4.2%	-12.9%

Screening data as filed in PubChem BioAssay.
